The entries come from a sample that favours hits as a whole.
FECH block = inhibitors of human ferrochelatase | P22830 | purified FECH, Ni-mesoporphyrin absorbance 550 nm | calls only at 10 µM (by protocol) | hit rate 3.3% among 20,000 | AID 1671448;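 active means enzyme reaction rate more than 3 SD below the solvent-only control wells on the same plate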;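 further: lower slope than DMSO wells means FECH inhibition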
Target sequence (P22830 whole entry, looked up): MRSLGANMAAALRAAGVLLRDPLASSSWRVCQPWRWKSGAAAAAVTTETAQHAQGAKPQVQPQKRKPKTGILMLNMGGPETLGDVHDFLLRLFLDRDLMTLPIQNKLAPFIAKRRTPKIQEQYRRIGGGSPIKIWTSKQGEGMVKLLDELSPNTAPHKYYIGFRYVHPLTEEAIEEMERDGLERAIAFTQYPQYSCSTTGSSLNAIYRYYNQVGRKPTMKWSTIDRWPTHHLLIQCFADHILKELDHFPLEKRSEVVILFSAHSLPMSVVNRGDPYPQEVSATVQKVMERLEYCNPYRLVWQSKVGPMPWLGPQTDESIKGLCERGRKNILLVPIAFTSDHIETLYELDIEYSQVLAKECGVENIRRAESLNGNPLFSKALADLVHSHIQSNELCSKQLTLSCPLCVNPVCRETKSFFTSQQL
Numbers without * were called inactive; i = inactive; + = active, no number.

SMILES	FECH block
COc1ccc(NCc2nc3nc(C)c(Cc4ccc(Cl)cc4)c(=O)n3[nH]2)cc1	+
Cc1ccn2c(=O)cc(COc3cccc(NC(=O)c4ccccc4C)c3)nc2c1	i
CCOc1ccc(CNC(=O)COc2nc(CC)nc3onc(-c4ccc(F)cc4)c23)cc1	i
Cc1ccc(CN2c3ccccc3-c3nc(SCC(=O)Nc4ccc(C)c(Cl)c4)ncc3S2(=O)=O)cc1	i
CCn1c(C)nnc1SCCNC(=O)c1csc(C)n1	i
O=C(NCc1ccccn1)C1(Oc2cccc3ncccc23)CCNCC1	i
O=C(NCc1ccccn1)c1nc[nH]c1C(=O)NCc1cccnc1	+
CCc1ccccc1NS(=O)(=O)c1cc(C(=O)N2CCCCC2)cs1	i
CCc1cc(Sc2ccc(NC(=O)c3ccc(C)cc3)cc2)n2ncnc2n1	i
CCCc1c(C)nc2ncnn2c1Sc1ccc(NC(C)=O)cc1	i
COc1cccc(NCc2cc(=O)n3[nH]c(NCc4ccc(F)cc4)nc3n2)c1	i
COC(=O)c1ccc(-c2noc(CN3CCN(C(=O)C4CCCO4)CC3)n2)cc1 (stereo unspecified)	i
CCn1cc(Cn2cnc(-c3ccccc3)c2-c2ccc(C(C)=O)cc2)cn1	i
CCCc1cc(=O)n2[nH]c(CNc3cccc(Cl)c3)nc2n1	+
Cc1ccsc1C(=O)N(Cc1ccccc1)CC(C)CO (stereo unspecified)	i
CN1Cc2ccccc2CC1C(=O)N1CCc2c(c(C(=O)O)nn2CCO)C1 (stereo unspecified)	i
Cc1cc(Nc2ccc(OC(=O)c3ccc(C)c(C)c3)cc2)n2nc(-c3cccnc3)nc2n1	i
CCCc1cc(=O)n2[nH]c(CNc3cccc(OC)c3)nc2n1	+
Cc1ccc(C2=CC(c3ccccc3Cl)n3nc(NS(=O)(=O)c4ccccc4)nc3N2)cc1 (stereo unspecified)	+
COc1ccccc1CNC(=O)c1nc[nH]c1C(=O)N1CCC(O)(c2ccc(Cl)cc2)CC1	+
O=C(NC1CCCCC1)c1nc[nH]c1C(=O)NC1CCCCNC1=O (stereo unspecified)	i
CSc1nc(-c2ccccc2)c(C#N)c(N2CCCCC2C)n1 (stereo unspecified)	i
CCc1nc2nc(C)c(NC(=O)Nc3cccc(C(F)(F)F)c3)c(=O)n2[nH]1	i
CN(C1CCCCC1)S(=O)(=O)c1ccc2c(c1)NC(=O)CC(=O)N2	i
CCc1cc(CN(C)C(=O)c2cn3c4c(cccc4c2=O)CC3)on1	+
SMILES	FECH block
O=C(NC1CCCCC1)c1nc[nH]c1C(=O)NCc1ccccn1	+
Cc1cccc(CN2CC(=O)N(Cc3ccc(Cl)cc3)c3ccccc3S2(=O)=O)c1	i
CS(=O)(=O)N1CCN(c2cc(-c3cccc(F)c3)ncn2)CC1	i
COc1cc(C(=O)N(Cc2nc3nc(C)cc(C)n3n2)c2cccc(C)c2)cc(OC)c1OC	i
CCCN1CCC(Cc2noc([C@@]34CC[C@@](C)(OC3=O)C4(C)C)n2)CC1	i
CC(C)c1ccc2c(c1)-c1ccccc1S(=O)(=O)N2CC(=O)NC(C)c1ccccc1 (stereo unspecified)	+
COc1ccc(-c2ccc(=O)[nH]n2)cc1S(=O)(=O)Nc1ccc(C)cc1C	i
CCc1c(C)nc2ncnn2c1Sc1ccccc1NC(=O)c1cccc(F)c1	i
Fc1ccc(CCC2CCCN(CCCn3cnnn3)C2)c(F)c1 (stereo unspecified)	+
Cc1ccc(NC(=O)NCCn2c(-c3ccncc3)nc3cccnc32)cc1Cl	+
Cc1cc(=O)[nH]c(NCCNC(=O)CCN2CCCCO2)n1	i
Cc1cccc(Nc2nc(NCCO)nc3c2cnn3-c2ccccc2)c1	i
CCc1nc(OCC(=O)NCc2ccccc2)c2c(-c3ccc(F)cc3)noc2n1	i
CCc1c(C)nc2ncnn2c1Sc1ccc(NC(=O)Nc2cc(C)ccc2OC)cc1	i
Cc1cccc(CN2CCCN(CC(=O)Nc3ccc(C)c(F)c3)S2(=O)=O)c1	i
Cc1nsc(NC(=O)N[C@@H]2CCCC[C@H]2c2ccccc2)n1	i
CCOc1ccccc1NC(=O)CN1c2ccc(C(C)C)cc2-c2ccccc2S1(=O)=O	+
Cc1ccc(C2=CC(c3ccc(Cl)cc3)n3nc(NC(=O)CCc4ccccc4)nc3N2)cc1 (stereo unspecified)	i
Cc1noc(C)c1CCn1c(=O)c2cnc(-c3cccs3)nc2n(C)c1=O	i
Cc1cccc(C)c1C(=O)N1CC[C@@](C)(O)[C@@H](Cc2ccccc2)C1	+
Cc1ccc(-n2c(CN3CCN(S(=O)(=O)c4cc(C)ccc4C)CC3)nc3cccnc32)cc1	i
FC(F)(F)c1nc(-c2cc(NCc3ccncc3)nc3[nH]ccc23)n[nH]1	i
O=C1CC2(CCN(C(=O)c3cccc(Cl)c3)CC2)CN1	i
Cc1cccc(OC(C)(C)C(=O)N2CCCC(c3ccn[nH]3)C2)c1C (stereo unspecified)	i
c1cncc(Cn2ccnc2-c2ccc(-n3ccnc3)cc2)c1	i
NC1(C(=O)O)CCN(Cc2ccc(Oc3ccccc3)nc2)C1 (stereo unspecified)	i
CCOc1ccc(S(=O)(=O)N2CCN(c3nc(C)cc(Nc4ccc(C)cc4)n3)CC2)cc1	i
Cc1cc(CC(C)Nc2nccc(CCC(F)(F)F)n2)n[nH]1 (stereo unspecified)	i

Assay outcomes from PubChem.
